From PubChem
BRCA1 expr act: qHTS Assay to Identify Small Molecule Activators of BRCA1 Expression; MCF7-BRCA1-FFLuc reporter, luminescence, 48 h; response scale: scaled: vehicle 0%, 10 µM genistein 100%; Potency, µM (doses to about 46.1 µM), inactives show at the highest dose activation, most hits filed as activators; hit rate 1.1% among 380,000; AID 624202, 2012; further: potency means the concentration at half of the fitted maximal effect; nearly all actives have a fitted effect of over 80% in size
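Quantitative HTS in MCF7 cells stably reporting BRCA1 expression via firefly luciferase. Compound treatment lasts 48 h at 37 °C in phenol-red free MEM. Activation is expressed relative to genistein at 10 microM and DMSO.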
BCR signal inh: qHTS Assay to Find Inhibitors of Chronic Active B-Cell Receptor Signaling. ABC-DLBCL IkBa-CBG/CBR reporter, luminescence ratio, 4 h. Potency, µM (doses to about 46.1 µM), inactives show top-dose activity change, negative = inhibition, most hits filed as inhibitors. hit rate 0.05% among 340,000; active means well fitted inhibition curve with a large enough effect in the signal ratio, with a control signal flat, not every such curve was filed as active; inconclusive means small, poorly fitted or top-dose-only effect, or effect the other way, or a change in a side signal; the % refers to the signal ratio;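 further: potency means the concentration at half of the fitted maximal effect; plate controls were basal doxycycline-induced cells for no effect and cells given 10 µM MG132 for full effect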
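Cell line TMD8 (human ABC DLBCL), stably expressing tet-inducible CBG68-IkBa fusion and CBR; IMDM/0.5% FBS; cpd up to 46 uM; dox induction, 4 h, 37C/5% CO2; dual luminescence; green/red ratio; MG132 control.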
PTHR1 agonist: qHTS for PTHR1 Agonists: Primary Screen; HEK293 GP2 PTHR1 cells, GloSensor cAMP luminescence, 1 h; Potency, µM (titrated, usually from 115 µM), without a hit: top-dose activation, actives largely listed as activators; AID 743266, 2014; hit rate 0.075% among 410,000; further: potency means the concentration at half of the fitted maximal effect; nearly all actives have a fitted effect of over 55% in size
Target sequence (Q03431 whole entry, looked up): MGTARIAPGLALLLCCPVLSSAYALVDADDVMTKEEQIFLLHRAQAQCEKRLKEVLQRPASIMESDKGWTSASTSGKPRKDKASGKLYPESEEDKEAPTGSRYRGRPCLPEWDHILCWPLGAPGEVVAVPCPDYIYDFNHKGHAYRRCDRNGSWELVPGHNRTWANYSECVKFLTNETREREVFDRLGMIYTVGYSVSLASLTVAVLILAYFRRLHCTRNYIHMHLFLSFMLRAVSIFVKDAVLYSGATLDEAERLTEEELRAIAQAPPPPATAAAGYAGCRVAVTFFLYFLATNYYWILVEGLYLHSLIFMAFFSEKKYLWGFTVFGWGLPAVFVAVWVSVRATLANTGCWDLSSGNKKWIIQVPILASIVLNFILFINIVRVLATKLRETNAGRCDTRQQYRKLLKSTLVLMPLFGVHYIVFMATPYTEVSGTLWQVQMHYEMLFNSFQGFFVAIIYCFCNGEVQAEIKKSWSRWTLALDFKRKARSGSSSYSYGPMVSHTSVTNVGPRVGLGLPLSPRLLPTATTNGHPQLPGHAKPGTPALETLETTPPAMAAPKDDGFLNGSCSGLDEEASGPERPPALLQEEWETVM
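HEK-293-derived GP2 cells expressing PTHR1 and a GloSensor cAMP reporter, 3,000/well, plated overnight, given luciferin plus IBMX (each 0.5 mM as added) for 1 h at 37 °C, then compound for 1 h at 37 °C. Luminescence was read after 15 min at room temperature.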
IL-2 act: qHTS of IL-2 Activators | IL-2 activation reporter assay, cell-based qHTS; stimulated with anti-CD3/CD4/CD28 beads; in transgenic mouse T cells | hit rate 0.065% among 360,000 | activation, % (series mostly up to about 46 µM); in the data active means activation above about 50%; inconclusive means mostly about 30% to 49%; further: 0% is about no effect
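Unstimulated transgenic mouse T cells; 60-min compound exposure; bead-based TCR/CD4/CD28 stimulation; 18 h culture, 37 degrees C; dual fluorescence (EGFP, DsRed) plate cytometry.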
Mito fusion act: qHTS Assay for Small Molecule Inhibitors of Mitochondrial Division or Activators of Mitochondrial Fusion; S. cerevisiae fusion-defective mutant growth rescue, CellTiterGlo 48 h; Potency, µM (top dose mostly 46.1 µM), without a hit: at the highest dose growth rescue (activation), most hits filed as activators; hit rate 0.23% among 320,000; further: potency means the concentration at half of the fitted maximal effect; % of control where 0% means no effect; nearly all actives have a fitted effect of over 45% in size
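Growth-rescue viability read-out: after 48 h at the non-permissive 37C in glycerol/ethanol YPEG, yeast mitochondrial fusion mutants are measured by CellTiterGlo luminescence; compounds (23 nl pinned per well) restoring growth score as division inhibitors or fusion activators.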
TCR activator: Activators of T cell receptors: qHTS campaign. primary human leukocytes, anti-CD3, IL-2 HTRF, 48 h. Potency, µM (highest dose often 9.22 µM), inactives show top-dose activation of IL-2 secretion, actives largely listed as activators. 330,000 tested, under 10 active; further: % of control where 0% means no effect
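Primary human leukocytes were stimulated with a-CD3 beads plus compounds for 48 hr without co-stimulation; secreted IL-2 was quantified by HTRF using a-IL-2-K (europium cryptate) and a-IL-2-d2, excited at 320nm with acceptor emission read at 665nm.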
An asterisk follows results filed as active; i = inactive; u = inconclusive; x = not tested or not shown; [ ] = another dose, or the depositor's remark. Hits are enriched below; roughly 1.3% of the tested compounds scored in any of these assays. Unless noted, the call rests on the fitted dose curve; in most records, active means well fitted curve in the direction sought with a large enough effect; inconclusive means small, poorly fitted or top-dose-only effect, or another doubt; inactive means no such curve, though single readings can be large; an effect the other way counts as inactive or inconclusive.

SMILES	BRCA1 expr act	BCR signal inh	PTHR1 agonist	IL-2 act	Mito fusion act	TCR activator
COc1ccc(NS(=O)(=O)c2ccc3oc(SCc4ccc(F)cc4)nc3c2)cc1	-71%	14%	-28%	-3	16µM*	-9%[46.1 µM]
COc1ccc(-c2cc(C(F)(F)F)c3c(N)c(C(=O)NCCSC)sc3n2)cc1	-56%	u	-6%	119*	-3%	0%
O=C(Cc1ccc(F)cc1)c1ccc(O)cc1O	13µM*	u	-16%[57.5 µM]	1	10%	2%
O=C(COc1cccnc1[N+](=O)[O-])Nc1cc(Cl)ccc1Cl	11µM*	6%	-4%	1	x	-1%[46.1 µM]
O=C(CSc1ncccn1)NC(=O)Nc1ccc2c(c1)OCCO2	13µM*	u	-10%	0	-2%	1%
Cc1ccccc1-c1nnc(Cc2ccccc2)o1	2.8µM*	1%	-5%	0	-1%	1%[46.1 µM]
O=C1CN(C(=O)CNCc2cccc(Cl)c2)c2ccccc2N1	14%	-3%	i	0	2%	-2%
Cc1ccc(NC(=O)CCC(=O)c2cccs2)cc1F	13µM*	9%	-6%	-2	12%	4%
COc1ccc(-n2nc(C(=O)NCC(=O)N3CCN(c4ccccc4F)CC3)c3ccccc3c2=O)cc1OC	8.9µM*	2%	-5%	-1	14%	1%
COc1ccc(/C=C(/C#N)c2nc(-c3cc4ccccc4oc3=O)cs2)cc1	x	x	-19%	x	x	x
Nc1nc(-c2ccccc2)cs1	101%	u	-5%[57.5 µM]	-2	2%	x
Cn1cccc1C(=O)C(=O)Nc1ccc(Cl)cc1	4.5µM*	u	-15%	-1	4%	-4%
CC(O)(c1cccc(F)c1)c1nc(-c2cccc(C(=O)O)c2)cs1 (stereo not drawn)	100%	x	i	0	x	x
O=C(c1cc(-c2cccc(Cl)c2)on1)N1CCCCCC1	13µM*	-17%	-13%	-4	17%	-4%
c1ccc2sc(N3CCCCC3)nc2c1	4.5µM*	x	-32%	-1	x	-1%
CN(C)S(=O)(=O)c1ccc(NC(=O)CSc2nnc(-c3ccco3)n2N)cc1	-3%	-1%	-4%	0	x	5%
COc1ccc(OC)c(C2N=C(N)Nc3nc4ccccc4n32)c1 (stereo not drawn)	7%	x	-18%	x	x	x
CCc1ccccc1Nc1sc(C(=O)c2ccccc2)c(N)c1S(=O)(=O)c1ccccc1	x	x	-4%	x	x	x
N/C(=N\OC(=O)c1ccccc1)c1cccnc1	11µM*	-19%	-18%	0	-3%	0%
COc1ccc(C2=NN(c3ccccc3)C(c3ccc(OC)c(OC)c3)C2)cc1 (stereo not drawn)	10µM*	0%	-58%	0	1%	-5%
O=C(Oc1cccc2cccnc12)c1ccc(Br)o1	-10%	-1%	i	-1	2%	-8%
O=C(NCCc1c[nH]c2ccccc12)c1ccccc1	13µM*	u	-45%	2	-2%	x
Nc1c(C(=O)Nc2ccc(Cl)cc2)oc2ccccc12	2.5µM*	u	-22%	-4	8%	0%
N#Cc1cc(O)c(-n2nnc3ccccc32)cc1C#N	4%	12%	i	0	9%	2%
C#Cc1cccc(NC(=O)c2ccc(Cl)cc2Cl)c1	1.8µM*	u	-27%	-4	6%	1%
SMILES	BRCA1 expr act	BCR signal inh	PTHR1 agonist	IL-2 act	Mito fusion act	TCR activator
COc1ccc(CCn2nnnc2C2(c3ccc(C)cc3)CC2)cc1	x	x	x	x	21µM*	x
Nc1nonc1-c1noc(N2CCCCC2)n1	10µM*	7%	-5%	-3	7%	-2%
O=C(Oc1ccc(Cl)c2cccnc12)c1cccc([N+](=O)[O-])c1	-61%	u	i	0	0%	0%[46.1 µM]
COc1cc2nc(N3CCCN(C)CC3)nc(N)c2cc1OC	3%	x	x	x	x	x
CCc1cc2c(N=Nc3c(O)[nH]c4ccccc34)ncnc2s1	-52%	-3%	i	68*	-1%	-4%[46.1 µM]
O=C(/C=C/c1ccc(Br)cc1)NCc1cccs1	81%	u	-22%	1	u	16%[46.1 µM]
COc1ccc2[nH]c(C)c(C(=O)CNc3nccs3)c2c1	-31%	x	x	x	x	x
CN1/C(=C\C=C2/C(=O)Oc3ccccc3C2=O)C(C)(C)c2ccccc21	19%	u	-13%	80*	9%	-4%[46.1 µM]
Cc1cc(C)n(-c2nnc(NC34CC5CC(CC(C5)C3)C4)nn2)n1	2.5µM*	-15%	-52%	0	u	2%[46.1 µM]
Cc1ccc2c(c1)ncc[n+]2CC(=O)c1ccc(Cl)cc1Cl	-33%	x	x	x	x	x
CC1CCc2onc(C(=O)N3CCN(c4cccc(Cl)c4)CC3)c2C1 (stereo not drawn)	x	x	-38%	x	x	x
O=c1c2ccccc2nc(-c2ccco2)n1Cc1ccccc1	7.9µM*	x	-89%	-2	14%	-6%
O=C(NCC1CCCO1)c1sc2cc(Cl)ccc2c1Cl (stereo not drawn)	10µM*	u	i	-2	12%	-5%[46.1 µM]
Cc1c(O)c2c(=O)n(-c3ccccc3)c(-c3ccccc3)cc2oc1=O	-28%	4%	-7%	3	10µM*	1%[46.1 µM]
COc1ccc(CN(C)C(=O)/C=C/[C@H]2O[C@@H](n3cc(C)c(=O)[nH]c3=O)C[C@@H]2O)cc1OC	5%	x	21%	0	x	x
Cc1cc(C)n(CC(O)Cn2ccc3ccccc32)n1 (stereo not drawn)	4%	-6%	i	-1	2%	x
COc1cc(SC)ccc1C(=O)N1CCN(Cc2ccccc2)CC1	-2%	-5%	-33%	1	4%	0%
COc1ccc(-n2ncc3c(Nc4cccc(C)c4)ncnc32)cc1	u	u	-13%[57.5 µM]	0	0%	-21%
C#CCNC(=O)/C=C/c1ccc(C)cc1	11µM*	0%	-4%	0	0%	-5%
NNc1ccc(Cl)c(C(=O)O)c1	11µM*	u	-27%	3	4%	12%
CCCCCCCCN1C(=O)[C@H](CC(=O)N2CCOCC2)C[C@@]2(C(=O)OC)CCCCC=C12	-21%	x	i	0	x	x
Cc1cccc(OCC(=O)NCC(=O)N/N=C/c2cc(Br)ccc2OCc2ccccc2)c1	8%	4%	i	-2	u	1%[46.1 µM]
Cc1ccc(C(=O)Nc2ccc(Cl)cc2C)c(Cl)c1	3.2µM*	u	-31%	0	12%	-14%
